Assay results reported in PubChem BioAssay.
Activity calls are given as the source filed them.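 Rule for the calls, unless noted: active = fluorescence slope after compound addition differing from the mean of all screened samples at 99.7% confidence, in either direction; inactive = the rest.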

Columns and labels:
[1] = inhibitors of TNFa-induced NFkB p65 translocation, primary screen, imaging, HUVEC, MLSMR starter and 10KST1 sets (AID 438;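 active = inhibition above 20% together with a positive visual image hit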;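 note: compound added about 3h40 before a 20 min TNFalpha stimulation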;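 for inhibition: signal is the nuclear over cytoplasmic p65 intensity ratio per well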); settings: HUVEC TNFa-induced p65 nuclear translocation; cell count: measured here: nuclei count (cytotoxicity indicator), at 2.08 µM; inhibition: at 2 µM, stronger effect = higher value, 0% TNFa-plus-vehicle, 100% no-TNFa wells
[2] = reduction of polyQ htt aggregates in cells – imaging, exon1htt(103Q)mCFP cells, high-content imaging, primary screen (AID 483;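 active = visual image review flags a hit and inhibition of aggregation exceeds 20%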;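 note: compound exposure lasted 3 days before fixation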;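 for nuclei count: percent of the per-plate median nuclei count of sample wells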); settings: exon1htt(103Q)mCFP cell line, aggregate imaging, at 2 µM; inhibition of aggregation: stronger effect = higher value; nuclei count: measured here: cell count, toxicity
[3] = endothelial E-selectin expression blockers – imaging, HUVEC, immunofluorescence, MLSMR starter and 10KST1 sets, primary screen (AID 487;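 active = visually confirmed hit in the image check and inhibition above 20%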;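 for inhibition: signal is fraction of cell area covered by stained E-selectin grains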;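 for nuclei count: 100% = median nuclei count of all wells on the same plate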); settings: HUVEC TNFalpha-induced E-selectin immunofluorescence imaging, at 2 µM; inhibition: stronger effect = higher value; nuclei count: measured here: cell number, toxicity
[4] = biological target: Voltage-gated potassium channel subunit beta-2 (Rattus norvegicus) (UniProt P62483); experiment: inhibitors of rat Kvbeta2 reductase activity – biochemical, NADPH fluorescence, primary screen (AID 622;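 active = fluorescence slope higher than the sample average by over 3 SD, cut at about -0.22 in these data, passing the limit was not always enough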;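 note: slope of raw intensity against log time taken from 70 to 1610 s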); settings: recombinant KvBeta, 4-cyanobenzaldehyde reduction, at 10 µM, stronger effect = higher value
[5] = biological target: Voltage-gated potassium channel subunit beta-2 (Rattus norvegicus) (UniProt P62483); experiment: enhancers of rat Kvbeta2 NADPH turnover – biochemical, NADPH fluorescence, primary screen (AID 623;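 active = NADPH fluorescence slope more negative than the mean of all samples by about 3 SD, 99.7% confidence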;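 note: fluorescence intensity change per second fitted from 20 to 320 s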); settings: Recombinant KvBeta, NADPH fluorescence decrease slope, 10 min; at 10 µM; stronger effect = lower value
[6] = biological target: Alpha-2C adrenergic receptor (Homo sapiens) (UniProt P18825); experiment: compounds altering alpha2C-coupled GIRK flux – cell-based, HEK293 alpha2C/GIRK1/2, thallium flux, primary screen (AID 624); settings: thallium flux BTC fluorescence, at 10 µM, actives lie on both sides;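 note: slope of fluorescence ratio to pre-addition baseline per second over 15 to 24 s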
[7] = blockers of RIG-like receptor reporter activation – cell-based, Sendai virus stimulus, luciferase, 10K MLSCN set, TLR/RLR signaling modifier project, primary screen (AID 602276;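 active = inhibition at or above 50% at 10 µM; inactive = inhibition below 50%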;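 note: firefly luciferase from ISG56 promoter only with Renilla not read in this screen; 0% = Sendai virus plus DMSO and 100% = medium plus DMSO without virus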); settings: HEK293 RL24 IRF3 luciferase reporter, at 10 µM, stronger effect = higher value
[8] = TLR3 IRF3 reporter activation blockers – cell-based, poly I:C stimulus, luciferase, 10K MLSCN set, primary screen (AID 602277;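 active = inhibition of the reporter signal at or above 50%; inactive = inhibition below 50%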); settings: HEK293-TLR3 RL24 IRF3 luciferase reporter, at 10 µM, stronger effect = higher value

Sequence of Alpha-2C adrenergic receptor (Homo sapiens) (P18825 whole entry, looked up): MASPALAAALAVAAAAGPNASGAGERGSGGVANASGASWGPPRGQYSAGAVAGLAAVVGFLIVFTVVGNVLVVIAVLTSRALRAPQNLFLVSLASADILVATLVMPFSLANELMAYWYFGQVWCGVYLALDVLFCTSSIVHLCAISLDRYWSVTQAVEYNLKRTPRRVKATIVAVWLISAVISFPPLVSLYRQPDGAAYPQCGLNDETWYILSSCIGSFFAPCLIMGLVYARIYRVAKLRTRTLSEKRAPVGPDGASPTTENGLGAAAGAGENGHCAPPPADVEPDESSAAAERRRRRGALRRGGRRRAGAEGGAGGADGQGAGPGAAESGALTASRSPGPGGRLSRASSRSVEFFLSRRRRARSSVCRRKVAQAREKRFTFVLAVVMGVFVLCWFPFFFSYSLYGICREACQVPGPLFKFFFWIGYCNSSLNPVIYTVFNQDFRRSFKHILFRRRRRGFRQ
Sequence of Voltage-gated potassium channel subunit beta-2 (Rattus norvegicus) (P62483 whole entry, looked up): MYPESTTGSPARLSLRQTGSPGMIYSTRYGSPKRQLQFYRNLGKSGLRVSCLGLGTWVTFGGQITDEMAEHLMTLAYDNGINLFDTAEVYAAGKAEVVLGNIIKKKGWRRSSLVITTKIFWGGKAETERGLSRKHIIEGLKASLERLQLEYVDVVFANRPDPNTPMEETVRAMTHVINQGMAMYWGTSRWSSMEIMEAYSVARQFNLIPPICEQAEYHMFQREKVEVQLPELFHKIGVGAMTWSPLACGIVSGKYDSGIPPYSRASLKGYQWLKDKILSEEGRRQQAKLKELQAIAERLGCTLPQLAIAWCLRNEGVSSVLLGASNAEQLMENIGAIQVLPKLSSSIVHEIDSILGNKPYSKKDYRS

Compound | cell count [1] | inhibition [1] | inhibition of aggregation [2] | nuclei count [2] [%] | inhibition [3] | nuclei count [3] [%] | fluorescence slope [4] | NADPH fluorescence slope [5] | slope [6] | inhibition [7] | inhibition [8]
COc1cccc(NC(=O)c2nc3nc(C)cc(C(F)F)n3n2)c1 | 641 | -2.9% (inactive) | 1.9% (inactive) | 68.8 | -34.9% (inactive) | 96.6 | -0.567 (inactive) | -5.2e-05 (inactive) | 0.00736 (inactive) | 3.8% (inactive) | 4.85% (inactive)
CCOC(=O)C1CCCN(CCC(C)c2ccccc2)C1 (centres undefined) | 469 | -2.7% (inactive) | 2.6% (inactive) | 92.9 | 25% (inactive) | 76.3 | -0.612 (inactive) | -4.1e-05 (inactive) | 0.00315 (inactive) | 14.2% (inactive) | 29.6% (inactive)
Cc1nc2ccccc2c2oc(C(=O)N3CCN(C(=O)c4ccco4)CC3)cc12 | 784 | 11.3% (inactive) | 0% (inactive) | 65.6 | 4.8% (inactive) | 98.3 | -0.585 (inactive) | -1.4e-05 (inactive) | 0.00761 (inactive) | 6.87% (inactive) | 12.8% (inactive)
Cc1ccc(NC(=O)c2ccccc2F)nc1 | 336 | -8.1% (inactive) | 0.7% (inactive) | 123 | -16.4% (inactive) | 111 | -0.374 (inactive) | -6.3e-05 (inactive) | 0.00526 (inactive) | -16.7% (inactive) | -41.6% (inactive)
COc1ccccc1CNC(=O)C1CCCN(S(=O)(=O)c2cnc[nH]2)C1 (centres undefined) | 443 | 49.5% (active) | 27.9% (inactive) | 87.1 | -59.5% (inactive) | 103 | -0.558 (inactive) | 7.1e-07 (inactive) | 0.00747 (inactive) | -5.95% (inactive) | 0.0501% (inactive)
COc1ccccc1OCCOCCn1cnc2ccccc2c1=O | 561 | -2.8% (inactive) | 24.9% (inactive) | 79.3 | 2.6% (inactive) | 94.4 | -0.488 (inactive) | -4.9e-05 (inactive) | 0.00575 (inactive) | 10.3% (inactive) | 12.5% (inactive)
Cc1ccc(NC(=O)CN2CC(C)SC2=NC2CCCCC2)cc1 (centres undefined) | 519 | 10.1% (inactive) | -7.2% (inactive) | 109 | -38.8% (inactive) | 112 | -0.514 (inactive) | -4.1e-05 (inactive) | 0.00585 (inactive) | 17.3% (inactive) | 13.9% (inactive)
CCOc1ccc(NCc2nnc(SCC(=O)Nc3cc(C)on3)n2-c2ccccc2OC)cc1 | 325 | -9.3% (inactive) | -6.4% (inactive) | 101 | 41.6% (inactive) | 107 | -0.452 (inactive) | -2.8e-05 (inactive) | 0.00835 (inactive) | 20.4% (inactive) | 30.4% (inactive)
CN1CCN(CC(=O)N2c3ccccc3C(C)(c3ccccc3)CC2(C)C)CC1 (centres undefined) | 352 | 2.9% (inactive) | -16.5% (inactive) | 74.1 | -183% (inactive) | 146 | -0.353 (inactive) | -6.8e-07 (inactive) | 0.00483 (inactive) | 35.9% (inactive) | 26.8% (inactive)
Cc1ccc2c(c1)N(CC(=O)Nc1ccc3c(c1)OCCO3)C(=O)CO2 | 362 | -4.9% (inactive) | -2.2% (inactive) | 84.3 | -6.2% (inactive) | 104 | -0.293 (inactive) | -5e-05 (inactive) | 0.0057 (inactive) | 38.1% (inactive) | 99.4% (active)
CC1(c2ccc(Cl)cc2)NC(=O)N(CC(=O)NC(=O)NCc2ccco2)C1=O (centres undefined) | 482 | 2.9% (inactive) | -25.8% (inactive) | 102 | -48.5% (inactive) | 110 | -0.399 (inactive) | -4.4e-05 (inactive) | 0.00253 (inactive) | 14.9% (inactive) | 18.4% (inactive)
Cc1ccccc1-n1nnc2c(=O)oc3ccccc3c21 | 345 | -1.6% (inactive) | 20.9% (inactive) | 98.5 | -83% (inactive) | 96.8 | -0.347 (inactive) | -3.7e-05 (inactive) | 0.00409 (inactive) | 12.8% (inactive) | 26.7% (inactive)
Cc1ccc(S(=O)(=O)NC(=O)c2cc(C)n(CCCn3ccnc3)c2C)cc1 | 218 | -2.9% (inactive) | 9.2% (inactive) | 92.3 | -86.6% (inactive) | 108 | -0.596 (inactive) | -2.4e-05 (inactive) | 0.00417 (inactive) | 11.6% (inactive) | 13.5% (inactive)
COCCNC(=O)C(c1cccc(OC)c1)N(Cc1cccs1)C(=O)Cn1nnc2ccccc21 (centres undefined) | 722 | -15.1% (inactive) | 8% (inactive) | 109 | -34.3% (inactive) | 109 | -0.622 (inactive) | -5.4e-05 (inactive) | 0.00445 (inactive) | 12.4% (inactive) | 20.1% (inactive)
